Data from the supplement of paper PMC6555819.

What was measured:
Assay in all cases: PBM binding z-score (relative to random genomic background probes); higher = stronger binding; sequences stand for … in GC…GCGATTGACAGCGTAGAATGAAGG
[1] = system: FXR:RXRa (NR concentration 270 nM, RXRa partner concentration 90 nM)
Outline: (§1)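 Regression normalization was applied to scanned fluorescence from custom Agilent 4×180K protein-binding microarrays. Before scanning, arrays were incubated 1 h with ligand-free nuclear receptor dimers, and binding was detected with antibodies against each partner (one per run). Binding z-scores use the random background probes as reference.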

[2] = system: LXRa:RXRa (NR concentration 270 nM, RXRa partner concentration 90 nM)
Outline: as §1

[3] = system: LXRa homodimer (NR concentration 270 nM)
Outline: as §1

[4] = system: LXRb:RXRa (NR concentration 270 nM, RXRa partner concentration 90 nM)
Outline: as §1

[5] = system: LXRb homodimer (NR concentration 270 nM)
Outline: as §1

[6] = system: PPARa:RXRa (NR concentration 270 nM, RXRa partner concentration 90 nM)
Outline: as §1

[7] = system: PPARg:RXRa (NR concentration 180 nM, RXRa partner concentration 90 nM)
Outline: as §1

[8] = system: PPARg:RXRa 270nM:90nM, anti-RXR (NR concentration 270 nM, RXRa partner concentration 90 nM)
Outline: as §1

[9] = system: PPARg:RXRa 30nM:10nM, anti-RXR (NR concentration 30 nM, RXRa partner concentration 10 nM)
Outline: as §1

[10] = system: PPARg:RXRa 90nM:30nM, anti-RXR (NR concentration 90 nM, RXRa partner concentration 30 nM)
Outline: as §1

[11] = system: PPARg:RXRa DBDmut IVT, anti-RXR (DBD mutation: RXRa K156A/R161A, NR concentration 270 nM, RXRa partner concentration 90 nM)
Outline: as §1

[12] = system: PPARg:RXRa IVT, anti-PPARg (NR concentration 270 nM, RXRa partner concentration 90 nM)
Outline: as §1

[13] = system: PPARg DBDmut:RXRa IVT, anti-PPARg (DBD mutation: PPARg1 K132A/R137A, NR concentration 270 nM, RXRa partner concentration 90 nM)
Outline: as §1

[14] = system: PPARg DBDmut IVT, anti-PPARg (DBD mutation: PPARg1 K132A/R137A, NR concentration 270 nM)
Outline: as §1

[15] = system: PPARg homodimer (NR concentration 180 nM)
Outline: as §1

[16] = system: PXR:RXRa (NR concentration 270 nM, RXRa partner concentration 90 nM)
Outline: as §1

[17] = system: PXR homodimer (NR concentration 270 nM)
Outline: as §1

[18] = system: RARa:RXR (NR concentration 270 nM, RXRa partner concentration 90 nM)
Outline: as §1

[19] = system: RARa homodimer (NR concentration 270 nM)
Outline: as §1

[20] = system: RARb:RXRa (NR concentration 270 nM, RXRa partner concentration 90 nM)
Outline: as §1

Sequence	PBM binding z-score [1]	PBM binding z-score [2]	PBM binding z-score [3]	PBM binding z-score [4]	PBM binding z-score [5]	PBM binding z-score [6]	PBM binding z-score [7]	PBM binding z-score [8]	PBM binding z-score [9]	PBM binding z-score [10]	PBM binding z-score [11]	PBM binding z-score [12]	PBM binding z-score [13]	PBM binding z-score [14]	PBM binding z-score [15]	PBM binding z-score [16]	PBM binding z-score [17]	PBM binding z-score [18]	PBM binding z-score [19]	PBM binding z-score [20]
TCTTGTAGAACAATAGAGGTTAAGAAAGTGCGCT	0.656	2.99	0.526	1.58	-0.26	1.92	0.287	1.7	2.64	2.2	1.83	1.45	0.641	0.472	-0.0635	3.16	0.538	1.69	0.27	0.777
TCATAGAGGTAAATGCTAGGTGAAAGTCCGATCT	0.371	1.08	-0.125	0.395	-0.74	1.24	0.339	1.7	2.66	2.06	2.05	1.32	-0.394	-0.601	0.164	0.0496	-0.193	0.932	-0.0762	0.439
CCAGACAGGTGAGAAGGTACCTCAGCCTCGATTA	-0.184	-0.333	-0.205	-0.357	-0.562	0.192	0.408	0.244	-0.397	-0.0819	0.836	0.42	-0.603	-0.799	0.408	-0.434	-0.569	-0.0825	-0.214	0.313
CTTTACGGGTCACTCCAGGTTATAGCATCGGAGT	5.38	7.71	3.92	5.61	1.09	4.97	4.47	4.7	1.86	3.42	4.09	4.57	1.34	1.05	2.31	5.1	0.416	3.97	0.111	3.96
CCGAATGGGGCAAGGTTACCATAACGCACAGCCA	0.248	0.895	-0.0673	0.899	-0.855	1.48	1.51	1.71	0.272	1.08	0.946	1.17	-0.387	-0.659	0.548	0.288	-0.323	0.909	-0.0739	1.75
GCGACTGGGGCAAACCAGGTTACCATAAGGTTGG	0.393	0.174	-0.329	0.0865	-0.736	1.37	1.43	1.51	-0.386	0.602	4.47	3.82	-1.05	-0.639	-0.0869	0.736	-0.522	0.63	-0.483	0.961
